Source: PubChem BioAssay
Pol kappa inh = blocks human DNA polymerase kappa activity; Q9UBT6; purified Pol kappa, fluorescent DNA synthesis assay, 10 min; Potency, µM (top dose mostly 107 µM), most hits filed as inhibitors; 400,000 tested, 0.53% active; AID 588579
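Here, compound and 10 nM enzyme are combined for 15 min at room temperature; adding 50 nM substrate (final) starts DNA synthesis, tracked by fluorescence at 0 and 10 min against buffer-only wells.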
PI5P4Ka inh = PI5P4K alpha (human) kinase inhibition; P48426; PI5P4Kalpha enzyme, ADP-Glo luminescence, 60 min; active compounds read low; max response, %; 330,000 tested, 1.2% active; active = max response of -50% or lower; inconclusive = between -30% and -50%; inactive = -30% or higher; note: value at the top dose of about 77 µM
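Enzyme plus substrate dispensed, test compounds pinned in, then ATP (5 microM final) added. After 60 min at RT, ADP-Glo reagent 1 for 45 min and reagent 2 for 30 min preceded luminescence imaging.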
Pol eta inh = blocks human DNA polymerase eta activity; Q9Y253; recombinant Pol eta, fluorescent DNA replication assay; Potency, µM (titrated, usually from 114 µM), hits mostly inhibitors; 390,000 tested, 1.2% active
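Pol eta (10 nM) was preincubated with compounds for 15 min at room temperature, after which fluorescent replication substrate (50 nM final) was added to start the reaction. Fluorescence was read kinetically at 0 and 10 min.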
POLB inh = inhibitors of human DNA polymerase beta | 340,000 tested, 1.3% active | Potency, µM (titrated, usually from 114 µM), usual class: inhibitors | Pol beta primer extension/strand displacement, fluorescence kinetic | P06746
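Reaction started by 50 nM substrate onto compound-treated Pol beta (10 nM, 15 min preincubation, room temperature); plates read at 0 min and 10 min. Normalized concentration-effect data fitted by four-parameter Hill equation.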
WRN helicase inh = inhibitors of human WRN helicase; Q14191; AID 651768; 360,000 tested, 0.46% active; WRN helicase unwinding, fluorescent forked duplex, kinetic; Potency, µM (top dose mostly 114 µM), usual class: inhibitors; note: nearly all actives have a fitted effect of over 55% in size
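Screening of the MLSMR collection measured strand separation of a quenched forked DNA duplex (100 nM) by 20 nM WRN with 2 mM ATP, all final. Compounds were preincubated with enzyme 15 min at room temperature.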
Pol iota inh = blocks human DNA polymerase iota activity; Q9UNA4; Pol iota fluorescent replication assay, 10 min; Potency, µM (top dose mostly 115 µM), most hits filed as inhibitors; 390,000 tested, 1% active
Target sequence (Q9UNA4 whole entry, looked up): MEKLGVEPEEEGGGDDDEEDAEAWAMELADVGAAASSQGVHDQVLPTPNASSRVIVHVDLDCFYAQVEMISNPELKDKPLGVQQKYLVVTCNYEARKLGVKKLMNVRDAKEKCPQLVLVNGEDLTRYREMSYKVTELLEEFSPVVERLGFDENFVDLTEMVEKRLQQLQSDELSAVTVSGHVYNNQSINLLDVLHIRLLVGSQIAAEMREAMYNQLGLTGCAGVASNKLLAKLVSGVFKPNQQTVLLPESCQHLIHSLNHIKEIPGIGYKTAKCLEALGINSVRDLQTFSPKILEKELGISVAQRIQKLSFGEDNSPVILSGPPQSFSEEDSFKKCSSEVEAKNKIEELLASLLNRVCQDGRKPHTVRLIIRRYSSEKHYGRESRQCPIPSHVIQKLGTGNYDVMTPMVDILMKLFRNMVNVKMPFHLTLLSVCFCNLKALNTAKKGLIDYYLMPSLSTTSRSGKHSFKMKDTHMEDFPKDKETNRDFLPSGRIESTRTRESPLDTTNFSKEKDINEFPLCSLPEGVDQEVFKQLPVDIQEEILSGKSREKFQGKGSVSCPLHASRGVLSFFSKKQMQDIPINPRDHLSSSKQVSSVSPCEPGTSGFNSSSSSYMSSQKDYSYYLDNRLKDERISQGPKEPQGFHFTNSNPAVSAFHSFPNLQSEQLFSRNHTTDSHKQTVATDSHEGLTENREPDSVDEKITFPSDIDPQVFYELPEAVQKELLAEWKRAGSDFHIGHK
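Fluorescent replication assay read twice, at 0 min and 10 min after adding 50 nM (final) substrate. Enzyme (10 nM) and compounds were first incubated 15 min at room temperature; enzyme-free buffer wells were negative controls.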
Hits are given with their value; n = inactive; u = inconclusive; x = not tested or not shown; [ ] = another dose, or the depositor's remark. Only some compounds are listed: those with a hit (about 2.8% of all), similar ones and a draw of the others. Unless noted, calls come from the whole dose curve; as a rule, active = well fitted curve in the direction sought with a large enough effect; inconclusive = small, poorly fitted or top-dose-only effect, or another doubt; inactive = no such curve, though single readings can be large; an effect the other way counts as inactive or inconclusive.

SMILES | Pol kappa inh | PI5P4Ka inh | Pol eta inh | POLB inh | WRN helicase inh | Pol iota inh
C[N+]1(CC(=O)c2ccc(Cl)c(Cl)c2)CCOCC1 | n | x | x | x | x | n
O=C(O)/C=C\C(=O)Nc1ccc(Oc2ccccc2)cc1 | n | x | n | n | n | n
CC1=CC(=C(c2ccc(N)cc2)c2ccc(N)cc2)C=CC1=N | n[19.4 µM] | x | x | x | x | n
O/N=C(/C[n+]1csc2ccccc21)c1ccccc1 | n | x | x | x | x | n
O=C1Cc2cc(S(=O)(=O)N3CCNCC3)ccc2N1 | n | n | u | x | n[11.6 µM] | 32µM
CCOC(=O)c1ccccc1NC(=O)c1sc2nc3n(c(=O)c2c1C)CCCC3 | n | x | n | n | x | n
O=C(/C=C/c1ccc([N+](=O)[O-])cc1)/C=C/c1ccco1 | x | x | x | 10µM | x | x
O=c1cc(CSc2nnnn2-c2ccccc2)nc2sccn12 | n | n | n | n | n | u
COc1cc(/C=C2\C(=O)N(c3ccc(S(N)(=O)=O)cc3)N=C2C)ccc1OC(=O)c1ccco1 | n | n | n | u | n[11.6 µM] | 2.5µM
Cc1ccc(C(=O)N/N=C/c2cccc(OC(=O)/C=C/c3ccco3)c2)cn1 | n | u | u | 20µM | n | u
O=C(O)CCCCCNc1nc2ncn(Cc3ccccc3)c2c(=O)[nH]1 | n | x | n | n | n | n
COC(=O)C[C@@H]1CC[C@@H](NC(=O)C2CCC2)[C@@H](CO)O1 | x | n | x | x | n | x
C#CCOCCOCCOCCNc1nc(N2CCN(C(=O)CCCCCCCCCCNC(=O)Cn3cc(C[C@@H](C)O)nn3)CC2)nc(N2CCN(C(=O)CCCCCCCCCCNC(=O)[C@H](CCCN=C(N)N)n3cc(C[C@@H](C)CC)nn3)CC2)n1 | n | -76 | u | x | u | n
Cc1cc(NC(=O)c2ccc(N3CCCC3)c([N+](=O)[O-])c2)no1 | n | n | u | 20µM | n | u
CCOC(=O)c1ccc(NC(=O)C2Cc3ccccc3C(=O)O2)cc1 (stereo not drawn) | n | x | n | n | x | n
COc1ccc(-n2c(C)cc(/C=C3\C(=N)N4N=C(CC(=O)N5CCOCC5)SC4=NC3=O)c2C)cc1 | u | n | 32µM | 0.89µM | n[11.6 µM] | 50µM
COc1ccccc1CCNC(=O)Cn1ccc2cc(S(=O)(=O)N3CCC(C)CC3)ccc21 | n | n | n | n | n | n
Cc1ccc(-n2sc3ccccc3c2=O)cc1S(=O)(=O)N1CCCCC1 | n | -111 | n | n | n | u
CC(C)Sc1ncc(Cl)c(C(=O)Nc2nc3ccc(S(C)(=O)=O)cc3s2)n1 | n | x | n | n | x | n
CC(C)Cn1c(SC(C)C(=O)NCC2CCCO2)nc2ccc(Cl)cc2c1=O (stereo not drawn) | n | n | n | x | n | n
Cc1cc(-c2cc(-c3ccc(Cl)cc3)nc(N)c2C#N)co1 | n | -69 | u | u | u | u
COc1cccc(CN(C)C(=O)CNC(=O)c2ccc3c(c2)OCO3)c1OC | n | n | u | n | n | n
COc1cc(C=C2C(=O)C=CC2=O)ccc1O | x | -104 | x | x | 10µM | x
Cc1cccc(N=C2NC(=O)/C(=C/c3cccn3C)S2)c1 | n | n | n | n | n | n
COc1cc(C=C(C#N)C(=O)c2ccccc2)cc(OC)c1OC | x | n | x | x | n | x
SMILES | Pol kappa inh | PI5P4Ka inh | Pol eta inh | POLB inh | WRN helicase inh | Pol iota inh
Cc1[nH]n(-c2ccccc2)c(=O)c1C=Nc1ccc(S(=O)(=O)N=C(N)N)cc1 | n | n | u | n | n[11.6 µM] | 50.1µM
C/C=C/c1ccc(OCC(=O)O)c(OC)c1 | n | n | 35µM | u | n[11.6 µM] | n
COc1ccc(C(=O)C[n+]2cccc(Br)c2)cc1 | n | n | n | n | u | n
CCC(C)c1ccc(O)c(NC(=S)NC(=O)c2cccs2)c1 (stereo not drawn) | x | n | n | x | n | x
CC[N+](CC)(CC)c1ccc(/C=C/c2ccc3ccccc3n2)cc1 | 45µM | x | x | x | x | n
C=Cc1ccc(Cn2c(C(=O)O)c(CNC3CCCCC3)c3ccc(OC)cc32)cc1 | n | x | u | 35µM | x | u
O=C(COc1ccc2ccccc2c1)NNC(=O)Nc1ccccc1F | n | n | u | 35µM | n | 79µM
Cc1cccc(C)c1OCc1cc(=O)n2c3c(sc2n1)CCCC3 | n | x | n | n | x | n
O=C(O)c1ccc(N=NNc2cccc([N+](=O)[O-])c2)cc1 | n | -52.8 | n | n | n | n
COc1ccc(/C=C2\SC(=S)N(CCC(=O)Nc3ccc(C(=O)O)cc3)C2=O)cc1OC | n | n | 32µM | u | n | n
Cc1nn(-c2ccccc2)c(C)c1/C=C/C(=O)OCC(=O)Nc1ccc(C(N)=O)cc1 | n | n | n | x | n | u
O=[N+]([O-])c1ccc2c(c1)-c1ccccc1C2O (stereo not drawn) | x | -69 | n | x | n | x
COCCNC(=O)c1cnn2c(C(F)(F)F)cc(-c3ccc(C)cc3)nc12 | n | n | n | n | n | n
CCCOc1ccc(F)cc1-c1cc(C(=O)Nc2ccc(C(C)C)cc2)[nH]n1 | x | n | x | x | n | x
Cc1ccc(S(=O)(=O)NCC(c2ccco2)N2CCN(c3ccccc3F)CC2)cc1 (stereo not drawn) | n | x | n | n | x | n
COc1ccc(NC(=O)CCn2c(=S)[nH]c3ccccc3c2=O)cc1Cl | x | n | 35µM | x | n | x
Cc1ccc(NC(=O)/C(C#N)=C(\N)C(Cl)(Cl)Cl)nc1 | n | n | 44.7µM | n | n | n
CCCCN(C)CCNC(=O)C1CCN(c2nc3ccc(CC)cc3s2)CC1 | n | x | x | n | x | n
CCn1c(CN2CCC(C)CC2)nc2cc(NC(=O)COc3ccc(Cl)c(C)c3)ccc21 | n | x | n | n | x | n
O=C(OCc1nnc(-c2ccccc2)o1)c1cccc(S(=O)(=O)N2CCOCC2)c1 | 89µM | n | n | x | n | n
COCCn1c(N)c(C(=O)OCc2ccccc2)c2nc3ccccc3nc21 | n | x | n | n | n | 20µM
CC(=O)Nc1ccc(-c2ccc(NC(C)=O)c(O)c2)cc1O | u | u | 35µM | u | n[11.6 µM] | u
Cc1noc(C)c1S(=O)(=O)Nc1ccc(C(=O)Nc2ccc(Br)cc2)cc1 | n | x | n | u | x | u
O=S(=O)(c1ccc2ccccc2c1)N1CCOCC1 | n | n | n | n | n | n
C=CC(=O)Oc1ccc(N2Cc3ccccc3C2=O)cc1 | n | n | 31.6µM | x | 56.2µM | 39.8µM
Cc1cccc(-n2ccc(=O)c(C(=O)Nc3ccc(S(=O)(=O)Nc4nccs4)cc3)n2)c1 | n | u | u | 89µM | n[11.6 µM] | n
COc1ccc(-c2nn(-c3ccccc3)cc2C2CC(c3cccs3)=NN2C(=O)CCC(=O)O)cc1 (stereo not drawn) | n | n | n | n | n | n
CCCCOC(=O)CSC1=C(C#N)C(c2ccccc2OCC)C(C#N)C(=O)N1 (stereo not drawn) | n | x | n | n | n | 79.4µM
CCN1C(=NCc2cccc(C(F)(F)F)c2)N[C@@H](c2cccc(C(F)(F)F)c2)C(C(=O)OC)=C1C | n | x | x | x | x | n
